Assay results from PubChem BioAssay AID1159580 (chemical genetic matrix, 2015).
Values joined by “and” are separate entries in the source; they are usually repeats but may differ in a detail not shown here. Equal entries are not always repeated. In all, about 5,500 compounds went through this assay and about 2,000 (36%) were called active. Another 18% or so got no clear call; they are omitted. Rule as the data show it: active = normalized growth mostly below about 0.91 (no sharp cut-off); inconclusive = no clear call, values can overlap the other calls; inactive = mostly above about 0.92. Some of the results follow.

Experiment: chemical genetic growth profiling, strain panel (AID 1159580);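 also: tested at 20 µM; growth read once vehicle control cultures reached saturation at 30 °C; 1 = growth at the plate median or of vehicle wells; lower values mean less growth of the strain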
Settings: S. cerevisiae deletion strains, growth OD

Measured: normalized growth

CC1(C)S[C@@H]2C(N3C(=O)[C@@H](c4ccccc4)NC3(C)C)C(=O)N2[C@H]1C(=O)O (some centres not stated)
inactive: locus YAL021C, strain ccr4, active compounds read low 1.03 | locus YAL026C, strain drs2, active compounds read low 1.02 | locus YAL030W, strain snc1, active compounds read low 1 | locus YBL061C, strain skt5, active compounds read low 1.02 | locus YBR009C, strain hhf1, active compounds read low 1.03 | locus YBR021W, strain FUR4, active compounds read low 0.994 | locus YBR023C, strain chs3, active compounds read low 1.04 | locus YBR171W, strain sec66, active compounds read low 1.04 | locus YBR229C, strain ROT2, active compounds read low 1.01 | locus YBR231C, strain swc5, active compounds read low 0.975 | locus YBR279W, strain paf1, active compounds read low 1.02 | locus YCL011C, strain gbp2, active compounds read low 1.03 | locus YCL016C, strain dcc1, active compounds read low 1.06 | locus YCL029C, strain bik1, active compounds read low 1.02 | locus YCL061C, strain MRC1, active compounds read low 1.03 | locus YCL069W, strain vba3, active compounds read low 1.02 | locus YCR088W, strain abp1, active compounds read low 1.02 | locus YDL005C, strain med2, active compounds read low 1.02 | locus YDL035C, strain GPR1, active compounds read low 1 | locus YDL040C, strain nat1, active compounds read low 1.01 | locus YDL074C, strain BRE1, active compounds read low 1.02 | locus YDL101C, strain DUN1, active compounds read low 1.01 | locus YDL185W, strain tfp1, active compounds read low 1.02 | locus YDL192W, strain arf1, active compounds read low 1.03 | locus YDR001C, strain nth1, active compounds read low 1.01 | locus YDR069C, strain doa4, active compounds read low 0.977 | locus YDR101C, strain arx1, active compounds read low 1.01 | locus YDR137W, strain rgp1, active compounds read low 1.11 | locus YDR159W, strain sac3, active compounds read low 0.958 | locus YDR162C, strain NBP2, active compounds read low 1 | locus YDR195W, strain ref2 1.01 | locus YDR297W, strain sur2, active compounds read low 0.98 | locus YDR318W, strain mcm21, active compounds read low 1.02 | locus YDR334W, strain swr1, active compounds read low 1.02 | locus YDR335W, strain msn5, active compounds read low 0.989 | locus YDR388W, active compounds read low 1.03 | locus YDR392W, strain spt3, active compounds read low 0.952 | locus YDR502C, strain sam2, active compounds read low 1.03 | locus YEL003W, strain gim4, active compounds read low 1.02 | locus YEL037C, strain rad23, active compounds read low 1.02 | locus YEL061C, strain CIN8 (second series), active compounds read low 1.02 | locus YEL061C, strain CIN8, active compounds read low 1.01 | locus YER015W, strain faa2, active compounds read low 1 | locus YER016W, strain bim1, active compounds read low 1.01 | locus YER110C, active compounds read low 1.04 | locus YER111C, strain swi4, active compounds read low 1.03 | locus YER155C, strain BEM2 (second series), active compounds read low 0.975 | locus YER155C, strain BEM2, active compounds read low 1 | locus YER167W, strain BCK2, active compounds read low 1 | locus YFR010W, strain ubp6, active compounds read low 1.03 | locus YGL078C, strain dbp3, active compounds read low 1.03 | locus YGL086W, strain mad1, active compounds read low 0.996 | locus YGL167C, strain pmr1, active compounds read low 1.02 | locus YGL173C, strain kem1, active compounds read low 1.03 | locus YGL227W, strain vid30, active compounds read low 1.02 | locus YGL240W, strain doc1, active compounds read low 0.972 | locus YGL248W, strain PDE1, active compounds read low 1.01 | locus YGL253W, strain hxk2, active compounds read low 1.02 | locus YGR078C, strain PAC10, active compounds read low 1 | locus YGR135W, strain pre9, active compounds read low 1.04 | locus YGR252W, strain gcn5, active compounds read low 1.01 | locus YHR013C, strain ard1, active compounds read low 1.06 | locus YHR027C, strain rpn1, active compounds read low 1.02 | locus YHR030C, strain SLT2, active compounds read low 1.01 and 0.988 | locus YHR079C, strain IRE1 (second series), active compounds read low 1.02 | locus YHR079C, strain IRE1, active compounds read low 0.979 | locus YHR094C, strain hxt1, active compounds read low 1.03 | locus YHR129C, strain ARP1, active compounds read low 0.995 | locus YHR142W, strain chs7, active compounds read low 1.05 | locus YHR200W, strain rpn10, active compounds read low 1.03 | locus YIL066C, strain RNR3, active compounds read low 1 | locus YIL073C, strain SPO22, active compounds read low 1.06 | locus YIL125W, strain kgd1, active compounds read low 1.02 | locus YIR030C, strain dcg1, active compounds read low 1.03 | locus YJL092W, strain hpr5, active compounds read low 1.02 | locus YJL095W, strain BCK1 (second series), active compounds read low 0.987 | locus YJL095W, strain BCK1, active compounds read low 1.02 and 0.98 | locus YJL115W, strain asf1, active compounds read low 1.02 | locus YJL129C, strain trk1, active compounds read low 1.04 | locus YJL134W, strain LCB3, active compounds read low 1.01 | locus YJL154C, strain vps35, active compounds read low 1.02 | locus YJL164C, strain tpk1, active compounds read low 1.04 | locus YJL166W, strain qcr8, active compounds read low 1.02 | locus YJL168C, strain set2, active compounds read low 1.03 | locus YJL187C, strain SWE1 (second series), active compounds read low 1 | locus YJL187C, strain SWE1, active compounds read low 0.974 | locus YJR066W, strain TOR1, active compounds read low 0.944 | locus YKL009W, strain mrt4, active compounds read low 0.99 | locus YKL068W, active compounds read low 1.01 | locus YKL085W, strain MDH1 (second series), active compounds read low 1.02 | locus YKL085W, strain MDH1, active compounds read low 1.02 | locus YKL160W, strain elf1, active compounds read low 1.05 | locus YKR001C, strain vps1, active compounds read low 1.04 | locus YKR026C, strain gcn3, active compounds read low 1.02 | locus YKR091W, strain srl3, active compounds read low 1.02 | locus YLL001W, strain dnm1, active compounds read low 1.04 | locus YLL026W, active compounds read low 1.02 | locus YLL041C, strain sdh2, active compounds read low 1 | locus YLR027C, strain aat2, active compounds read low 1 | locus YLR039C, strain RIC1, active compounds read low 1.03 | locus YLR058C, strain SHM2, active compounds read low 1.01 | locus YLR102C, strain apc9, active compounds read low 1.03 | locus YLR113W, strain HOG1, active compounds read low 1 | locus YLR221C, strain rsa3, active compounds read low 1.03 | locus YLR258W, strain gsy2, active compounds read low 0.999 | locus YLR262C, strain YPT6 (second series), active compounds read low 1.11 | locus YLR262C, strain YPT6, active compounds read low 1.05 | locus YLR268W, strain sec22, active compounds read low 1.02 | locus YLR320W, strain mms22, active compounds read low 1.08 | locus YLR330W, strain CHS5, active compounds read low 1 | locus YLR342W, strain FKS1 (second series), active compounds read low 0.997 | locus YLR342W, strain FKS1, active compounds read low 1.03 | locus YLR357W, strain rsc2, active compounds read low 1.01 | locus YLR370C, strain arc18, active compounds read low 1 | locus YLR371W, strain rom2, active compounds read low 1.01 | locus YLR384C, strain iki3, active compounds read low 1.02 | locus YLR418C, strain cdc73, active compounds read low 1.03 | locus YML016C, strain PPZ1, active compounds read low 1.01 | locus YML032C, strain rad52, active compounds read low 1.02 | locus YML120C, strain ndi1, active compounds read low 1.05 | locus YML124C, strain tub3, active compounds read low 1.02 | locus YMR058W, strain fet3, active compounds read low 1.01 | locus YMR078C, strain ctf18, active compounds read low 1.03 | locus YMR125W, strain sto1, active compounds read low 1.03 | locus YMR129W, active compounds read low 1.02 | locus YMR205C, strain PFK2, active compounds read low 0.992 | locus YMR223W, strain ubp8, active compounds read low 1.04 | locus YMR231W, strain pep5, active compounds read low 1.02 | locus YMR263W, strain SAP30, active compounds read low 1 | locus YMR307W, strain GAS1, active compounds read low 1.01 | locus YNL067W, strain RPL9B, active compounds read low 1.01 | locus YNL071W, strain lat1, active compounds read low 1.03 | locus YNL183C, strain NPR1, active compounds read low 0.95 | locus YNL209W, strain ssb2, active compounds read low 1.02 | locus YNL233W, strain BNI4, active compounds read low 1 | locus YNL248C, strain rpa49, active compounds read low 1.03 | locus YNL250W, strain rad50, active compounds read low 1.05 | locus YNL271C, strain bni1, active compounds read low 1.04 | locus YNL298W, strain CLA4, active compounds read low 1.04 | locus YNL307C, strain MCK1, active compounds read low 1.03 | locus YNL322C, strain KRE1 (second series), active compounds read low 1.05 | locus YNL322C, strain KRE1, active compounds read low 1 | locus YNR049C, strain mso1, active compounds read low 0.993 | locus YNR052C, strain pop2, active compounds read low 1.02 | locus YOL006C, strain TOP1, active compounds read low 1.03 | locus YOL012C, strain htz1 0.716 | locus YOL147C, strain pex11, active compounds read low 1.03 | locus YOR001W, strain rrp6, active compounds read low 1.01 | locus YOR061W, strain CKA2, active compounds read low 1.01 | locus YOR069W, strain VPS5, active compounds read low 1 | locus YOR070C, strain gyp1, active compounds read low 1.03 | locus YOR080W, strain dia2, active compounds read low 1.05 | locus YOR083W, strain WHI5, active compounds read low 1.03 | locus YOR106W, strain vam3, active compounds read low 1.02 | locus YOR136W, strain idh2, active compounds read low 1.03 | locus YOR144C, strain elg1, active compounds read low 1.02 | locus YOR184W, strain ser1, active compounds read low 1.05 | locus YOR231W, strain MKK1, active compounds read low 0.997 | locus YOR265W, strain rbl2, active compounds read low 1.03 | locus YOR270C, strain vph1, active compounds read low 1.08 | locus YOR290C, strain snf2, active compounds read low 0.962 | locus YOR316C, strain cot1, active compounds read low 1.03 | locus YPL051W, strain arl3, active compounds read low 1.04 | locus YPL078C, strain atp4, active compounds read low 1.03 | locus YPL106C, strain sse1, active compounds read low 1.01 | locus YPL240C, strain hsp82, active compounds read low 0.985 | locus YPL256C, strain CLN2, active compounds read low 0.982 | locus YPR119W, strain clb2, active compounds read low 1.03 | locus YPR141C, strain kar3, active compounds read low 1.03 | locus YPR163C, strain tif3, active compounds read low 1.04 | locus YPR167C, strain met16, active compounds read low 1.02 | strain wtn01, active compounds read low 1.04
